PrPC surface inh: cell surface PrPC inhibition, primary TR-FRET screen. P04156. TR-FRET read-out. inhibition, % at 13.8 µM. 0.43% of 370,000 active. AID 720596; in the data active = inhibition above about 24%
TcdB inh: TcdB glycohydrolase inhibition; P18177; TcdB glycohydrolase enzymatic assay, plate reader; inhibition, % at 9.99 µM; 0.24% of 350,000 active; AID 652162; in the data active = inhibition above about 10%
DUSP3 inh: DUSP3 (human) phosphatase inhibition | AID 1654 | inhibition, % at 13.3 µM | 0.52% of 290,000 active | recombinant VHR phosphatase, pNPP absorbance; in the data active = inhibition above about 50%
Target sequence (P51452 whole entry, looked up): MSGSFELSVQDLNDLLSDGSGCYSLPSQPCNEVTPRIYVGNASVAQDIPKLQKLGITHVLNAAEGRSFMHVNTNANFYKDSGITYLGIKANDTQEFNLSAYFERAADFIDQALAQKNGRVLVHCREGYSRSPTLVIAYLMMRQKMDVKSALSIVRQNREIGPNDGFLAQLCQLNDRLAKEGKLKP
Numbers stand for hits; - = inactive; . = no result shown. In the library only some 0.82% were active in any assay of this set; here they are far more common.

SMILES	PrPC surface inh	TcdB inh	DUSP3 inh
COc1cccc(S(=O)(=O)NCc2ccc(C(=O)N3CCN(c4ccccc4)CC3)cc2)c1	-	-	-
CCc1cccc(NC(=O)c2cc(S(=O)(=O)N3CCCCC3)ccc2N2CCOCC2)c1	-	-	.
CN1CCN(C(=O)C[C@H]2C[C@@H]3c4cc(NC(=O)NC5CCCCC5)ccc4O[C@@H]3[C@H](CO)O2)CC1	.	-	.
CCC(CC)c1nnc(NC(=O)c2c(-c3ccccc3)noc2C)s1	-	-	50
Cc1cccc(-c2ccc([C@@H]3[C@H](CO)N4CCCCN(S(=O)(=O)c5ccccc5C)C[C@@H]34)cc2)c1	.	-	.
CCN1/C(=C2\OC(=S)N(C)C2=O)C=Cc2ccccc21	-	10.8	-
COc1ccc(-c2cn3cc(Cl)ccc3n2)cc1OC	-	-	52.9
CN1[C@@H]2c3ccc(-c4ccccc4)c(=O)n3C[C@H]1[C@H](CO)[C@H]2C(=O)NCC1CC1	.	-	.
S=C(Nc1ccccc1)Nc1cccc(Br)c1	-	-	-
CCC(C)[C@H](NC(=O)N1CCn2c1nc1ccccc12)C(=O)NCc1ccccc1 (some centres not stated)	-	-	50
CCC(=O)N1CC2(C1)CN(Cc1ccccc1Cl)[C@H](CO)c1c2c2ccc(OC)cc2n1C	.	-	.
C/C=C/c1ccc([C@@H]2[C@@H](CO)N(C(C)=O)C23CN(C(=O)NC2CCCC2)C3)cc1	.	-	.
COc1ccccc1Nc1n[nH]c(=S)s1	-	-	51
CC(=O)C1=C(C)Nc2ncnn2C1c1cccc(OCc2ccccc2)c1 (configuration not stated)	-	-	53
N#C[C@H]1[C@H](c2ccccc2-c2cccc(F)c2)[C@@H](CO)N1C(=O)NC1CCCCC1	.	-	.
COCCNC(=S)N(CCc1c(C)[nH]c2ccc(C)cc12)Cc1ccco1	-	-	-
O=c1onc(-c2ccc(Cl)cc2)n1Cc1ccc(F)cc1	-	-	-
Cc1cccc(CCNc2nc3ccccc3n3nnnc23)c1	-	.	-
COc1cc2nc(C3CCC3)n(NC(=O)C3CCCC(OC)C3)c(=O)c2cc1OC (configuration not stated)	-	-	-
Cc1cccc(-n2c(-c3ccc(Br)o3)n[nH]c2=S)c1	-	-	.
Cc1cccc(S(=O)(=O)N2CC[C@@H]3[C@H]2c2cc(C#Cc4cccc(F)c4)ccc2N[C@@H]3CO)c1	.	-	.
COc1ccc(NC(=S)NC(=O)c2ccccc2)cn1	-	-	-
COc1cc2c(cc1OC)C(C)N(C(=O)c1cc3ccccc3o1)CC2 (configuration not stated)	-	-	51
COc1ccc(Cl)cc1NC(=O)CN(C)CC(=O)Nc1ccc(S(N)(=O)=O)cc1	-	-	53.3
O=C1COc2ccc(C(=O)COC(=O)CNS(=O)(=O)c3cccc(F)c3)cc2N1	-	12	.
SMILES	PrPC surface inh	TcdB inh	DUSP3 inh
CCCN1CCN(C(=O)c2oc3c(Cl)cccc3c2C)CC1	-	-	56.2
O=C(NCC[C@@H]1CC[C@@H](NC(=O)C2CCCCC2)[C@@H](CO)O1)c1ccc(F)cc1	.	-	.
C=CCn1c(O)c(C2=c3ccccc3=NC2=O)c2ccccc21	-	-	59.7
CCN(C(=O)CSc1nnc(C)n1-c1cccc(C)c1)C1CCS(=O)(=O)C1 (configuration not stated)	-	-	.
CO[C@H]1CN(C)C(=O)c2cc(NC(=O)Nc3cc(F)ccc3F)ccc2OC[C@H](C)N(C)C[C@H]1C	.	-	.
CO[C@@H]1CN(C)C(=O)c2ccc(NC(=O)Nc3ccccc3Cl)cc2OC[C@@H](C)N(S(=O)(=O)CC(F)(F)F)C[C@H]1C	.	-	.
COC(=O)CSc1nnc(-c2ccc(OC)cc2OC)o1	-	.	-
CC(=O)N(C)C[C@H]1Oc2ncc(-c3ccccc3F)cc2C(=O)N([C@H](C)CO)C[C@@H]1C	.	-	.
COc1cccc(CN2CCN(Cc3cc4ccccc4o3)CC2CCO)c1 (configuration not stated)	-	-	-
N#CC1=C(N)NC(=S)C(C(N)=O)C1c1ccc([N+](=O)[O-])cc1 (configuration not stated)	-	-	-
Cc1ccc(Nc2nc(=O)[nH]nc2C)cc1	-	.	-
C[C@@H]1CN([C@H](C)CO)C(=O)c2cc(NC(=O)CCC(F)(F)F)ccc2O[C@@H](C)CCCCO[C@H]1CN(C)S(=O)(=O)c1cn(C)cn1	.	-	.
CCC(=O)Nc1nc2ccccc2n1CCN(C)C	-	-	57
Cc1noc(C)c1NC(=O)N(C)C[C@@H]1Oc2ccc(NC(=O)Nc3cccc4ccccc34)cc2C(=O)N([C@H](C)CO)C[C@H]1C	.	-	.
CCCC(=O)Nc1ccc2c(c1)OC[C@@H](C)N(Cc1cncnc1)C[C@H](C)[C@H](OC)CN(C)C2=O	.	-	.
CC(=O)N1CCN(c2ccc(NC(=O)c3ccc([N+](=O)[O-])o3)cc2Cl)CC1	-	-	-
Cc1ccc(SCCNC(=O)c2ccccc2)cc1	-	.	-
O=C(C[C@H]1C=C[C@@H](NC(=O)C2CCOCC2)[C@@H](CO)O1)NCc1ccncc1	.	-	.
COc1ccc(NC(=S)N(CCc2c(C)[nH]c3ccc(C)cc23)Cc2ccco2)cc1	-	-	-
COc1ccc(C(=O)N(C)Cc2ccc(C)o2)cc1OC1CCN(C(C)C)CC1	-	-	-
O=C(N/N=C/c1ccc(OC(=O)c2ccc3c(c2)OCO3)cc1)c1cncc(Br)c1	-	.	51
Cc1ccc(S(=O)(=O)c2ccc([N+](=O)[O-])o2)cc1	82	-	.
CCNC(=O)C[C@H]1CC[C@H]2[C@H](COc3ccc(NC(=O)c4ccc5c(c4)OCO5)cc3C(=O)N2C)O1	.	-	.
CNc1n[nH]c(=S)s1	-	24	-
C=C(C)CN1C(=O)C2(OCCO2)c2cc(Br)ccc21	-	-	.
SMILES	PrPC surface inh	TcdB inh	DUSP3 inh
CCC(CC)NC(=O)CCc1nc2ccccc2c(=O)[nH]1	-	.	51
Cc1cc2cc(CNC(=O)Cc3ccc([N+](=O)[O-])cc3)ccc2n1C	-	-	-
CC(=O)NC(Cc1cc(C)ccc1C)C(=O)N1CCN(C(=O)c2ccc([N+](=O)[O-])cc2)CC1 (configuration not stated)	-	-	54
CNC(=S)N(CCc1c(C)[nH]c2ccc(OC)cc12)Cc1ccco1	-	-	57
CCC(c1ccccc1)c1nnc(NC(=O)c2ccco2)s1 (configuration not stated)	-	-	-
COC(=O)CN(C)C(=O)c1ccc(OC)c(OC2CCN(C(C)C)CC2)c1	-	-	57.0
CCCCCCCCCn1ccc(=N)cc1	24.6	-	-
COc1ccc(C)cc1N(C(=O)c1ccco1)C(C(=O)NC1CCCC1)c1ccc(N2CCOCC2)cc1 (configuration not stated)	-	-	52.0
N#C/C(=C\c1ccc(O)c(O)c1)C(=O)N1CCCC1	-	-	-
CC(=O)N1CCN(c2ccnc3cc(Cl)ccc23)CC1	-	-	-
Cc1ccc2c(C(=O)CN3CCCCC3CCO)c(C)[nH]c2c1 (configuration not stated)	-	.	-
CC(C)NC(=O)N(C)C[C@H]1Oc2ccc(NC(=O)Nc3cccc4ccccc34)cc2C(=O)N([C@H](C)CO)C[C@@H]1C	.	-	.
COC(=O)C[C@]1(C(=O)OC)CN(C#N)N(c2ccc(Cl)cc2)C12c1ccccc1-c1ccccc12	74.9	-	-

Screening results (PubChem BioAssay)
